{
  "source": "PubChem BioAssay (NCATS)",
  "note": "Inconclusive results are not listed. Unmarked numbers belong to inactive results. Active and inactive are the calls of the source. Calls come from the whole dose curve; as a rule, active = well fitted inhibition curve with a large enough effect; inconclusive = small, poorly fitted or top-dose-only effect; inactive = flat fitted curve, though single readings scatter. % is set by controls: 0 for no effect and ±100 for the full control effect. Note: nearly all actives have a fitted effect of over 65% in size.",
  "data": [
    {"target": "Glutathione peroxidase 1 (Homo sapiens) (UniProt P07203)", "sequence (P07203 whole entry, looked up)": "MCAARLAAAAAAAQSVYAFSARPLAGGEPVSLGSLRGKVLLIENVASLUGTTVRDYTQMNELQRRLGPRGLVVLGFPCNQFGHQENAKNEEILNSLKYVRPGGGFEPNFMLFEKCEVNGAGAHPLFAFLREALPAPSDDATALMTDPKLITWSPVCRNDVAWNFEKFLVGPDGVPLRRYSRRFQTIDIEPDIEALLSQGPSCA", "experiment": "Primary qHTS Assay for Inhibitors of Recombinant Selenoprotein Glutathione Peroxidase 1 (GPX1) (AID 1845191)", "details": "recombinant GPX1, GR-coupled NADPH fluorescence, 15 min; series mostly up to 48.8 µM; activity, negative = inhibition: at the top concentration", "how_it_was_run": "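Recombinant GPX1 (10 nM final) was preincubated with compound for 30 min at room temperature, then reacted with 1 mM GSH, 0.5 mM CHP, 0.5 mM NADPH and 100 nM glutathione reductase; NADPH fluorescence (340/450 nm) was read at 0 and 15 min.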", "units": {"activity, negative = inhibition": "%"}, "values": [
      {"smiles": "O=[N+]([O-])c1nccn1CO[C@@H](CO)[C@H](O)CO", "outcome": "inactive"},
      {"smiles": "C[C@@H]1C[C@H]2[C@@H]3CCC4=CC(=O)C=C[C@]4(C)[C@@]3(F)[C@@H](O)C[C@]2(C)[C@@]1(O)C(=O)COC(=O)c1ccncc1", "outcome": "inactive"},
      {"smiles": "CN(CC1(C)CCCO1)S(=O)(=O)c1ccc(Cl)c(S(N)(=O)=O)c1", "note": "(centres undefined)", "activity, negative = inhibition": -4.81},
      {"smiles": "COc1ccc(-n2nc(CCC(=O)N(C)O)cc2-c2ccc(Cl)cc2)cc1", "outcome": "inactive"},
      {"smiles": "Cc1ccccc1N1CCN(CCc2nnc3n2CCCC3)CC1", "activity, negative = inhibition": 3.61},
      {"smiles": "C=CC[N+]1([C@H]2C[C@H]3[C@@H]4CC[C@H]5C[C@H](OC(C)=O)[C@@H](N6CCCCC6)C[C@]5(C)[C@H]4CC[C@]3(C)[C@H]2OC(=O)CC)CCCCC1", "activity, negative = inhibition": -14.2},
      {"smiles": "CCc1cc(S(=O)(=O)O)c2cc(C(C)C)cccc1-2", "activity, negative = inhibition": -19.1},
      {"smiles": "Cc1ncc(CO)c(CO)c1O", "activity, negative = inhibition": 0.627},
      {"smiles": "C/C(=C1\\CCOC(=O)S1)N(C=O)Cc1cnc(C)nc1N", "outcome": "inactive"},
      {"smiles": "C[N+]1(CC2COC(c3ccccc3)(c3ccccc3)O2)CCCCC1", "note": "(centres undefined)", "outcome": "inactive [at 27.7 µM]"},
      {"smiles": "O=C(CCC1CCN(Cc2ccccc2)CC1)c1ccc2c(c1)NCCCC2", "outcome": "inactive"},
      {"smiles": "CC(C)Cc1ccc(C(C)C(=O)OCc2ccccn2)cc1", "note": "(centres undefined)", "outcome": "inactive"},
      {"smiles": "C[C@]12CCC(=O)C=C1CC[C@@H]1[C@@H]2[C@@H](O)C[C@@]2(C)[C@H]1CC[C@]2(O)C(=O)COC(=O)CCC(=O)O", "activity, negative = inhibition": -13.8},
      {"smiles": "CC(=O)N(c1onc(C)c1C)S(=O)(=O)c1ccc(N)cc1", "activity, negative = inhibition": -14.7},
      {"smiles": "CC(=O)OCC(=O)[C@@]1(O)[C@H](OC(C)=O)C[C@H]2[C@@H]3CCC4=CC(=O)C=C[C@]4(C)[C@@]3(F)[C@@H](O)C[C@@]21C", "activity, negative = inhibition": -11.3},
      {"smiles": "CCOC(=O)Cn1cccc1-c1nc(-c2ccc(OC)cc2)c(-c2ccc(OC)cc2)s1", "activity, negative = inhibition": -8.35},
      {"smiles": "C/C(=N\\O)[C@@H](C)NCC(C)(C)CN[C@H](C)/C(C)=N/O", "outcome": "inactive"},
      {"smiles": "Oc1ccccc1", "activity, negative = inhibition": -13.6}
    ]},
    {"target": "Phospholipid hydroperoxide glutathione peroxidase GPX4 (Homo sapiens) (UniProt P36969)", "sequence (P36969 whole entry, looked up)": "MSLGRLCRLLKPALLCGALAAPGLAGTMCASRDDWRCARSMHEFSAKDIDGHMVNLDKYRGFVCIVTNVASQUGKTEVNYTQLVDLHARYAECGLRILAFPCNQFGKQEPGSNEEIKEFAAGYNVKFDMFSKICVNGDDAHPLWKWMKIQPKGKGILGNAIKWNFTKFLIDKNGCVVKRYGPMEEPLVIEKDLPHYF", "experiment": "Primary qHTS Assay for Inhibitors of Recombinant Selenoprotein Glutathione Peroxidase 4 (GPX4) (AID 1845192); note: potency is the fitted concentration of half-maximal effect", "details": "recombinant GPX4, GR-coupled NADPH fluorescence, 15 min; series mostly up to 50 µM; activity change, negative = inhibition: at the top concentration", "how_it_was_run": "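GR-coupled readout: 100 nM GR, 1 mM GSH, 0.5 mM NADPH; NADPH fluorescence (ex 340/em 450 nm) read at t=0 and after 15 min RT. GPX4 200 nM, preincubated 30 min with compound; substrate 0.5 mM CHP.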", "units": {"activity change, negative = inhibition": "%"}, "values": [
      {"smiles": "CCN1CCN(c2cc(-c3ccc(F)cc3)c3c(n2)CCCCCC3)CC1", "outcome": "inactive [at 27.8 µM]"},
      {"smiles": "CCC(C(=O)NC(=O)NC(C)=O)c1ccccc1", "note": "(centres undefined)", "outcome": "inactive"},
      {"smiles": "Brc1ccc([C@H]2CN3CCSC3=N2)cc1", "Potency": "inactive"},
      {"smiles": "O=C1NC2CCCCN2C12CCN(CCCN1c3ccccc3CCc3ccc(Cl)cc31)CC2", "note": "(centres undefined)", "activity change, negative = inhibition": -2.25},
      {"smiles": "CCOC(=O)c1ccc(OCCN2C[C@H](O)[C@@H](O)[C@H](O)[C@H]2CO)cc1", "outcome": "inactive"},
      {"smiles": "COC(=O)/C=C\\C(=O)OC", "activity change, negative = inhibition": -14.9},
      {"smiles": "CC(C)(C)c1nnc(NS(=O)(=O)c2ccccc2)s1", "outcome": "inactive"},
      {"smiles": "COc1c(N2C[C@@H]3CCCN[C@@H]3C2)c(F)cc2c(=O)c(C(=O)O)cn(C3CC3)c12", "Potency": "11.2 µM (active)"},
      {"smiles": "O=C(O)[C@@H](O)[C@H](O)[C@H](O)[C@@H](O)C(=O)O", "outcome": "inactive"},
      {"smiles": "CCOC(=O)c1ccc(NC(=O)CN2CCCCC2)cc1", "activity change, negative = inhibition": -8.45},
      {"smiles": "CC(C(=O)O)c1ccc(/C=C2\\CCCCC2=O)cc1", "note": "(centres undefined)", "outcome": "inactive"},
      {"smiles": "COC(=O)CCCCC(CCSS/C(CCO)=C(\\C)N(C=O)Cc1cnc(C)nc1N)SC(C)=O", "note": "(centres undefined)", "activity change, negative = inhibition": 2.31},
      {"smiles": "Cn1cc(S(C)=O)c(=O)c2ccc(F)cc21", "note": "(centres undefined)", "activity change, negative = inhibition": -17.5},
      {"smiles": "CC(=O)Oc1ccc(C2(c3ccc(OC(C)=O)cc3)Oc3ccccc3NC2=O)cc1", "outcome": "inactive"},
      {"smiles": "CC(=O)OCC[N+](C)(C)C", "activity change, negative = inhibition": 4.91},
      {"smiles": "O=C(O)CNC(=O)CNC(=O)CNC(=O)CSC(=O)c1ccccc1", "outcome": "inactive"},
      {"smiles": "CCCCCCCCCCCCCCCCCCNC(=O)OC1CCN(C(=O)OC[C@H](COC(=O)N(Cc2cccc[n+]2CC)C(=O)c2ccccc2OC)OC)CC1", "outcome": "inactive"},
      {"smiles": "O=C(CCCCCCCCC#CI)Oc1ccccc1", "outcome": "inactive"},
      {"smiles": "O=[N+]([O-])c1nccn1CO[C@@H](CO)[C@H](O)CO", "outcome": "inactive"},
      {"smiles": "C[C@@H]1C[C@H]2[C@@H]3CCC4=CC(=O)C=C[C@]4(C)[C@@]3(F)[C@@H](O)C[C@]2(C)[C@@]1(O)C(=O)COC(=O)c1ccncc1", "outcome": "inactive"},
      {"smiles": "CN(CC1(C)CCCO1)S(=O)(=O)c1ccc(Cl)c(S(N)(=O)=O)c1", "note": "(centres undefined)", "activity change, negative = inhibition": -5.68},
      {"smiles": "COc1ccc(-n2nc(CCC(=O)N(C)O)cc2-c2ccc(Cl)cc2)cc1", "outcome": "inactive"},
      {"smiles": "Cc1ccccc1N1CCN(CCc2nnc3n2CCCC3)CC1", "outcome": "inactive"},
      {"smiles": "C=CC[N+]1([C@H]2C[C@H]3[C@@H]4CC[C@H]5C[C@H](OC(C)=O)[C@@H](N6CCCCC6)C[C@]5(C)[C@H]4CC[C@]3(C)[C@H]2OC(=O)CC)CCCCC1", "activity change, negative = inhibition": 3.62},
      {"smiles": "CCc1cc(S(=O)(=O)O)c2cc(C(C)C)cccc1-2", "activity change, negative = inhibition": -3.76},
      {"smiles": "Cc1ncc(CO)c(CO)c1O", "activity change, negative = inhibition": 1.05},
      {"smiles": "C/C(=C1\\CCOC(=O)S1)N(C=O)Cc1cnc(C)nc1N", "outcome": "inactive"},
      {"smiles": "C[N+]1(CC2COC(c3ccccc3)(c3ccccc3)O2)CCCCC1", "note": "(centres undefined)", "outcome": "inactive [at 27.8 µM]"},
      {"smiles": "O=C(CCC1CCN(Cc2ccccc2)CC1)c1ccc2c(c1)NCCCC2", "outcome": "inactive"},
      {"smiles": "CC(C)Cc1ccc(C(C)C(=O)OCc2ccccn2)cc1", "note": "(centres undefined)", "outcome": "inactive"},
      {"smiles": "C[C@]12CCC(=O)C=C1CC[C@@H]1[C@@H]2[C@@H](O)C[C@@]2(C)[C@H]1CC[C@]2(O)C(=O)COC(=O)CCC(=O)O", "activity change, negative = inhibition": 0.52},
      {"smiles": "CC(=O)N(c1onc(C)c1C)S(=O)(=O)c1ccc(N)cc1", "activity change, negative = inhibition": -4.35},
      {"smiles": "CC(=O)OCC(=O)[C@@]1(O)[C@H](OC(C)=O)C[C@H]2[C@@H]3CCC4=CC(=O)C=C[C@]4(C)[C@@]3(F)[C@@H](O)C[C@@]21C", "activity change, negative = inhibition": -10.8},
      {"smiles": "CCOC(=O)Cn1cccc1-c1nc(-c2ccc(OC)cc2)c(-c2ccc(OC)cc2)s1", "outcome": "inactive"},
      {"smiles": "C/C(=N\\O)[C@@H](C)NCC(C)(C)CN[C@H](C)/C(C)=N/O", "outcome": "inactive"},
      {"smiles": "Oc1ccccc1", "activity change, negative = inhibition": -8.21}
    ]}
  ]
}
